Among all 2,100 compounds or so, about 1,100 (52%) were called active. Not shown: some 29% with an inconclusive outcome. Calls follow the shape of the dose curve; as a rule, active = well fitted inhibition curve with a large enough effect; inconclusive = small, poorly fitted or top-dose-only effect; inactive = no such curve, though single readings can be large or run the other way. The set was probably picked from earlier hits. This is one part of the list.
Potency is read from the fitted curve at half-maximal effect.

The target in this assay is DNA dC->dU-editing enzyme APOBEC-3F (Homo sapiens) (UniProt Q8IUX4). In words: qHTS for inhibitors of Vif-A3F interactions: Cherry picks counterscreen. Also: nearly all actives have a fitted effect of over 65% in size. As to conditions: HeLa A3F-eYFP/Vif cells, eYFP fluorescence, 24 h; series mostly up to 46.1 µM. The text has this: The recent discovery and characterization of host restriction factors, which provide a potent defense to invading retroviruses, has provided new targets for antiviral drug development. APOBEC3G (A3G) and APOBEC3F (A3F) are potent cytidine deaminases that block HIV-1 replication; HIV-1 expresses the Vif protein, which counteracts A3G and A3F by binding to them and inducing their proteasomal degradation. The Vif-A3G and Vif-A3F interactions provide two potential targets for development of small molecules which can interfere with the ability of Vif to degrade A3G or A3F. […] To identify inhibitors that can interfere with Vif mediated degradation of A3G and A3F, we have developed Hela cell lines that stably express A3G or A3F tagged with eYFP at the C-terminal end (A3G-eYFP or A3F-eYFP, respectively) and Vif. In the absence of an inhibitor, Vif induces degradation of A3G-eYFP and A3F-eYFP, and the cells are not fluorescent. In the presence of an inhibitor, it is expected that Vif will be unable to degrade A3G-eYFP and/or A3F-eYFP, resulting in an increase in yellow fluorescence. In this counterscreen assay, Vif A3F was screened against the cherry picks ordered from the MLSMR. NIH Chemical Genomics Center [NCGC] NIH Molecular Libraries Probe Centers Network [MLPCN] MLPCN Grant: MH093245 Assay Submitter (PI): Vinay Pathak, National Cancer Institute
Sequence of DNA dC->dU-editing enzyme APOBEC-3F (Homo sapiens) (Q8IUX4 whole entry, looked up): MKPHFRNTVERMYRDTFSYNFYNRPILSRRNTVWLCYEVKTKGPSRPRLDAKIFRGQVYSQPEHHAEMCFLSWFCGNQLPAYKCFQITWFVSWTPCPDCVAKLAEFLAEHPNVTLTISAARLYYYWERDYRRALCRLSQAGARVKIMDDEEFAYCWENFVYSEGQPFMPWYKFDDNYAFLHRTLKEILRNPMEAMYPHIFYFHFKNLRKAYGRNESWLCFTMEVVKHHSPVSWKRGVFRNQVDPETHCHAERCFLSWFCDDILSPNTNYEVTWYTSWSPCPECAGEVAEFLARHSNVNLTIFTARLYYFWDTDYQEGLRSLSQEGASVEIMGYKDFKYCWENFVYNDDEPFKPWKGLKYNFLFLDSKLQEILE
A3F-Vif cells were harvested from T225 flask and resuspended in phenol free OPTI-MEM medium with 5% FBS. Then 5 uL of 140,000 cells/mL resuspended cells was dispensed into each well of low base Aurora COC 1,536-well plates (black walled, clear bottom) using a Multidrop Combi dispenser. After overnight culture at 37 deg C with 5% CO2, a total of 23 nL of compounds at 5 selected concentrations from the NPC or positive control (2 mM stock of MG132) in DMSO was transferred to each well of the assay plate using a pintool (Kalypsys, San Diego, CA), and the plates were further incubated at 37 deg C with 5% CO2 for 24 hours. After that, the plates were measured on Acumen Explorer (TTP Lab Tech). The fluorescence was detected by 488 nm/Ex and […].
On the technique in general: Quantitative high-throughput screening tests each substance at several concentrations.
Take `CCN(CC)c1ccc2c(cc1=O)[C@@H](NC)CCc1cc(OC)c(OC)c(OC)c1-2`: the Potency is 1.4 µM (active).
To `CCN(CC)c1ccc(/C=C2\C(=O)NC(=S)N(c3ccc(OC)cc3OC)C2=O)o1` belongs 23.1 µM (active); to `CCN(CC)c1ccc(N=Cc2c(O)n(CCC3=CCCCC3)c(=O)[nH]c2=O)cc1`, 16.4 µM (active); to `CN(C)c1ccc(C(=O)c2ccc(N(C)C)cc2)cc1`, 0.994 µM (active).
Consider `CN1C(=O)C(=Cc2ccc(N3CCOCC3)o2)C(=O)N(C)C1=O`, for which the Potency was 6.51 µM (active).
Consider `CC(C)c1ccc(N2C(=O)NC(=O)/C(=C/C=C/c3ccco3)C2=O)cc1`, for which the Potency is 14 µM (active).
The same measure for `COC(=O)C1=C(C)N(Cc2ccco2)C(=O)/C1=C\c1ccc(N(C)C)cc1`: 6.51 µM (active); for `CCC(C)N1C(=O)/C(=C\c2ccc(N3CCCCCC3)cc2)C(=O)NC1=S` (configuration not stated): “inactive”.
To `O=c1c2ccccc2nc(/C=C/c2ccc([N+](=O)[O-])o2)n1-c1ccc(O)cc1` belongs 11.2 µM (active); to `CC(=O)O[C@@]12CO[C@@H]1C[C@H](OC1OCC(O)C(O)C1O)[C@@]1(C)C(=O)[C@H](O)C3=C(C)[C@@H](OC(=O)[C@H](O)[C@@H](NC(=O)c4ccccc4)c4ccccc4)C[C@@](O)([C@@H](OC(=O)c4ccccc4)C12)C3(C)C` (some centres not stated), 4.44 µM (active).
To `COc1cccc(C2=CC(c3cc(Br)ccc3F)n3nnnc3N2)c1` (configuration not stated) belongs 1.46 µM (active).
For `Cc1cccc(-n2c(O)c(/C=C/C=Nc3ccccc3)c(=O)[nH]c2=O)c1`, the Potency was 4.61 µM (active).
The same measure for `CC(=O)Nc1cccc(-c2ccnc3c2CC(C(=O)NCc2ccco2)O3)c1` (configuration not stated): 4.44 µM (active); for `CC1=CC(=Cc2sc3ccccc3[n+]2C)C=C(C)O1`: 10.3 µM (active).
The same measure for `O=C1NC(=O)N(c2ccc3c(c2)OCO3)C(=O)/C1=C\c1ccc(N2CCCCC2)o1`: 18.4 µM (active); for `Cn1cccc1/C=C1\C(=O)NC(=O)N(Cc2ccccc2Cl)C1=O`: 13 µM (active).
For `COc1ccccc1-n1c(/C=C/c2ccc(O)cc2)nc2ccccc2c1=O`, the Potency entry is “inactive”.
The same measure for `N#CC1=C(N)Oc2c(c(=O)sc3ccccc23)C1c1cccnc1` (configuration not stated): 3.14 µM (active); for `CCS(=O)(=O)N1N=C(c2cccc(NS(C)(=O)=O)c2)CC1c1ccccc1` (configuration not stated): 23.1 µM (active); for `CN1/C(=C\C=C2C(=O)NC(=O)NC2=O)C(C)(C)c2ccccc21`: 4.11 µM (active).
To `Nc1ccc2c3c(cccc13)-c1ccccc1-2` belongs 4.61 µM (active); to `CN1CCN(c2ccc(/C=C3\C(=O)NC(=S)N(c4cccc(Br)c4)C3=O)o2)CC1`, 23.1 µM (active); to `O=C1NC(=O)N(c2ccc3c(c2)OCO3)C(=O)/C1=C/c1ccc(N2CCCCC2)o1`, 20.6 µM (active).
To `CN1C(=O)/C(=C/c2ccc(N3CCCCCC3)o2)C(=O)NC1=S` belongs 4.44 µM (active); to `C=CCn1c(O)c(C(C)=Nc2ccc(N(CC)CC)cc2)c(=O)[nH]c1=O`, 11.2 µM (active); to `CN1C(=O)C(=Cc2ccc(N3CCOCC3)o2)C(=O)N(C)C1=S`, 8.2 µM (active).
Consider `COc1cc(C2C(C#N)=C(N)Oc3cc(O)ccc32)cc(OC)c1OC` (configuration not stated), for which the Potency is 3.53 µM (active).
To `CCN(CC)c1ccc(C=C2C(=O)N(C)C(=S)N(C)C2=O)o1` belongs 0.314 µM (active); to `Cc1cc(N(CCCl)CCCl)ccc1C=Cc1ccncn1`, 16.4 µM (active).
The same measure for `CN1C(=O)/C(=C\c2ccc(N3CCCCC3)o2)C(=O)NC1=S`: 17.7 µM (active).
The same measure for `O=Cc1c(C(=O)O)n(Cc2ccc(Cl)cc2)c2ccccc12`: 13 µM (active); for `Cc1ccccc1-n1c(/C=C/c2ccc(N(C)C)cc2)nc2ccccc2c1=O`: 4.11 µM (active).
Regarding `Cc1cc(/C=C2\C(=O)NC(=O)N(c3ccc(Br)cc3)C2=O)c(C)n1C`, the Potency result was “inactive”.
The same measure for `O=C1NC(=O)N(Cc2ccc(F)cc2)C(=O)/C1=C\C=C\c1ccco1`: 23.1 µM (active).
The same measure for `CCCCNC(=O)/C(C#N)=c1\s/c(=C\c2ccccc2OC(F)F)c(=O)n1CCCOC`: 9.2 µM (active); for `COc1ccc(-c2ccc(OC)c(OC)c2OC)cc1`: 3.96 µM (active); for `CC/C(=N\NC(=O)c1ccccc1O)c1c(O)n(Cc2ccccc2)c(=O)[nH]c1=O`: 18.4 µM (active).
To `O=C1NC(=S)SC1=Cc1ccc(N(CCCl)CCCl)cc1` belongs 17.7 µM (active); to `CN1C(=O)C(=Cc2ccc(N3CCCCC3)o2)C(=O)N(C)C1=S`, 3.66 µM (active).
On to `CCOc1ccc(CNC(=O)c2cccc(Nc3nc4ccccc4n4nnnc34)c2)cc1OC`, for which the Potency is 16.4 µM (active).
The same measure for `COc1ccc(-n2c(/C=C/c3ccc(O)c(OC)c3)nc3ccccc3c2=O)cc1`: 16.4 µM (active); for `CCCCn1c(O)c(/C=C2/C=CC=N2)c(=O)[nH]c1=O`: 12.5 µM (active).
On to `Cc1ccc(N2C(=O)NC(=O)/C(=C\C=C\c3ccco3)C2=O)cc1C`, for which the Potency is 5.8 µM (active).
The same measure for `O=c1[nH]c(=O)n(Cc2ccccc2Cl)c(O)c1/C=C1/C=CC=N1`: 18.4 µM (active); for `CC(C)c1ccc(N2C(=O)NC(=O)/C(=C\C=C\c3ccco3)C2=O)cc1`: 17.7 µM (active).
To `O=[N+]([O-])c1ccc(N2CCOCC2)c2c1no[n+]2[O-]` belongs 15.8 µM (active); to `CCCCn1c(O)c(C(=O)/C=C/c2c[nH]c3ccccc23)c(=O)[nH]c1=O`, 17.7 µM (active); to `COc1ccc(-n2cnc3cc(C(=O)N4CCC5(CC4)OCCO5)ccc32)cc1`, 17.7 µM (active).
As for `Cc1c(Cl)cccc1NC(=O)c1oc2ccc(S(=O)(=O)N3CCC4(CC3)OCCO4)cc2c1C`, the Potency is 16.4 µM (active).
With `CN(C)c1ccc(/C=C/C=C2/C(=O)NC(=O)N(c3ccccc3)C2=O)cc1`, the Potency is 23.1 µM (active).
To `C=C1C(=O)OC2C1CCC(C)C1(O)C=CC(=O)C21C` (configuration not stated) belongs 5.59 µM (active); to `CCN(CC)c1ccc(N=Cc2c(O)n(Cc3ccccc3)c(=O)[nH]c2=O)cc1`, 20.6 µM (active); to `CCN(CC)c1ccc(/C=C2\C(=O)NC(=S)N(C)C2=O)o1`, 0.559 µM (active).
`Cc1cccc(CN2CCCC(C(=O)c3cccc(OC(C)C)c3)C2)n1` (configuration not stated): the Potency entry was “inactive”.
For the compound `NC(=Nc1ccccc1)NN=Cc1c[nH]c2ccccc12`, the Potency was 3.14 µM (active).
`COCCCn1c(=O)/c(=C\c2ccccc2OC(F)F)s/c1=C(/C#N)C(=O)NCCOC`: the Potency is 18.4 µM (active).
To `Cc1cccc(-n2c(/C=C/c3ccc([N+](=O)[O-])o3)nc3ccccc3c2=O)c1` belongs 8.2 µM (active); to `O=c1[nH]c(CN2CC=C(c3ccccc3)CC2)nc2scc(-c3ccccc3)c12`, 18.4 µM (active).
The same measure for `COCCCNC(=O)c1c(NC(=O)c2ccco2)n(Cc2ccccc2)c2nc3ccccc3nc12`: “inactive”; for `Cc1cccc(-n2c(/C=C/c3c(C)[nH]c4ccccc34)nc3ccccc3c2=O)c1`: 18.4 µM (active); for `Cc1cc(N2CCCC2)ccc1C=C(C#N)C#N`: 20.6 µM (active).
The same measure for `CC(=O)OC1C2(CC3N4C(=O)C5(CO)SSC4(CC31O)C(=O)N5C)OC(C)C(C)(C)C2=O` (configuration not stated): 3.53 µM (active).

The values are drawn from PubChem BioAssay AID651815 (National Center for Advancing Translational Sciences (NCATS), 2012).
